Data published in article PMC4336329 (PLoS ONE, 2015).
The whole screen tested about 310,000 compounds, of which about 14,000 (4.5%) showed an effect of 50% or more. The effect is printed as a negative number. This excerpt belongs to a sample that is enriched for strong results.

target: human ether-à-go-go-related gene (hERG) potassium channel (human, UniProt Q12809); experiment: primary screen, population patch clamp on CHO cells stably expressing hERG; higher = less effect of the substance
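Note: peak tail current of the secondary pulse compared with the same well before compound.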

Sequence of human ether-à-go-go-related gene (hERG) potassium channel (Q12809 whole entry, looked up): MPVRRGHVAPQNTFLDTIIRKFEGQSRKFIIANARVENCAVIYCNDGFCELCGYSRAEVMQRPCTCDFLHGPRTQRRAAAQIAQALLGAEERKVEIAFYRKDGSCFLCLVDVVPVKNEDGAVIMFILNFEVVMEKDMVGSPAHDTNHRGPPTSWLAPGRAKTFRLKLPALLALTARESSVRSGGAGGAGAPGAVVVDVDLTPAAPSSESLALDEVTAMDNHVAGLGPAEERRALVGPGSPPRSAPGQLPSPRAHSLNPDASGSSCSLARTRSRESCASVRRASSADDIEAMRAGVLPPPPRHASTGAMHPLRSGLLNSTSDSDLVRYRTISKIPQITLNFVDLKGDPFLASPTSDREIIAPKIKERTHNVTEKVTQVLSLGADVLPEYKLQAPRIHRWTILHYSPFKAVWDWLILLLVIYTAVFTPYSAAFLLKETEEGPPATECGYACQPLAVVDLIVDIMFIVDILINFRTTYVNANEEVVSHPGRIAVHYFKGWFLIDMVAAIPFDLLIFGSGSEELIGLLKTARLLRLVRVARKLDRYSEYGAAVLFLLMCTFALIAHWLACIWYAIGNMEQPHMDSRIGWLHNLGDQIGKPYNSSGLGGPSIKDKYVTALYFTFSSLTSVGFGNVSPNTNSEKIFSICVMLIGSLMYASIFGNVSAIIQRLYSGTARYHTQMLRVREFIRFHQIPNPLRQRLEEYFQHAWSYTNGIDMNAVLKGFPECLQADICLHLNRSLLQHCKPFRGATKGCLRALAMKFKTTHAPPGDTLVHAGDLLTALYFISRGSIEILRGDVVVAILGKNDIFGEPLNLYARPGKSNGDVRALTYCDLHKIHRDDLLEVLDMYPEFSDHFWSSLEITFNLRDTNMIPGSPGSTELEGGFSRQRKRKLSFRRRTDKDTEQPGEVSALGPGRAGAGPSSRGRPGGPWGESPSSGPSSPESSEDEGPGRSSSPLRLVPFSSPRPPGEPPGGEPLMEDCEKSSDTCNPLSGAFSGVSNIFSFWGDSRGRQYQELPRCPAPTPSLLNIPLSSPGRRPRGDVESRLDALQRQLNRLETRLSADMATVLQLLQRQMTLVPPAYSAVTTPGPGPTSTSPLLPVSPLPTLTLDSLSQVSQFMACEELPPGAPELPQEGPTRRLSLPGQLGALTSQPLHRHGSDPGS

SMILES | hERG current change (%, negative = inhibition) at 10uM [%]
CCOCCCNC(=O)CN1N=C(c2ccc(C)cc2)CCC1=O | -73.9
CC(C)(C)N1CC(c2nc3ccccc3n2Cc2ccccc2)CC1=O (centres unmarked) | -47.2
COC(=O)C(C#N)c1nc2ccccc2nc1N1CCN(Cc2ccc3c(c2)OCO3)CC1 (centres unmarked) | -2.48
COc1cccc(CC2(CO)CCN(Cc3ccc(NC(C)=O)cc3)CC2)c1 | -50.7
COc1ccc(C(=O)Nc2cc([N+](=O)[O-])ccc2N2CCCC2)cc1 | -1.57
O=C(c1cc(-c2ccc(Cl)s2)nc2ccccc12)N1CCCC1 | 4.92
CC(=O)Nc1ccccc1C(=O)C(=O)Nc1ccc(C)c(F)c1 | 24.3
CC(=O)/C=C(\C)Nc1ccccc1O | 21.3
O=C(O)CCCCn1c(SCc2cc(=O)n3cc(Cl)ccc3n2)nc2ccsc2c1=O | 2.87
O=c1c2ccccc2nc(SCc2ccncc2)n1CC1CCCO1 (centres unmarked) | -54
S=C(Nc1cccc(Cl)c1)NC1CCCCC1 | 7.58
COc1ccc2[nH]c3c(NCCN4CCCCC4)ncnc3c2c1 | -55.9
Cl.OCCNc1nc(N2CCN(c3ccccc3)CC2)nc2ccccc12 | -74.6
CNC(=O)CCn1nc(-c2ccc(C)cc2)c2ccccc2c1=O | -8.28
O=C(c1cccc(C(F)(F)F)c1)C1CCCN(Cc2cccn2-c2ncccn2)C1 (centres unmarked) | -95.7
CCOc1ccccc1NC(=S)N1CCC(NC(=O)NC23CC4CC(CC(C4)C2)C3)CC1 | -13.7
COCCOC(=O)/C(C#N)=C/c1cn(Cc2ccccc2)nc1-c1cccnc1 | -67.1
O=C(N/C(=C\c1ccccc1)C(=O)N1CCCCCC1)c1ccccc1 | 15.2
CC(=O)NCCOC(=O)c1nn(Cc2ccccc2)c(=O)c2ccccc12 | -22.4
O=C(NCCCN1CCCC1=O)c1cccc(S(=O)(=O)Nc2ccc(F)cc2)c1 | -24.5
CCN(C(=O)Cn1c(=O)oc2ccccc21)c1cccc(C)c1 | 6.38
COC(=O)C(CCCCNC(=O)c1ccc([N+](=O)[O-])cc1)NC(=O)c1ccc([N+](=O)[O-])cc1 (centres unmarked) | -76.3

SMILES | hERG current change (%, negative = inhibition) at 10uM [%]
N=c1c(C(=O)NCc2ccccc2)cc2c(=O)n3ccccc3nc2n1Cc1ccco1 | -76.4
O=C(NCCN1CCc2ccccc2C1)Nc1ccc(F)cc1 | -37.5
NNC(=O)CN1C(CN2CCOCC2)=Nc2ccc(Br)cc2C1c1ccccc1 (centres unmarked) | -48.9
CCN(CC)CC(=O)NC1CCCc2c1cnn2-c1cc(F)cc(F)c1 (centres unmarked) | -9.77
COc1ccccc1Nc1nc(N)nc(CSC(=S)N2CCC(C)CC2)n1 | -13.7
Cc1ccccc1-c1nc(CN2CCC(C(=O)N3CCC(C(N)=O)CC3)CC2)c(C)o1 | 2.7
Cc1[nH]c2ccccc2c1/C=N/NC(=O)CNC(=O)Cc1ccccc1 | 15.5
COc1ccccc1CN1CCC(n2nccc2NC(=O)CCCc2ccccc2)CC1 | -85.2
O=C(Cc1ccccc1)N1CCN(C(=O)c2ccc([N+](=O)[O-])cc2)CC1 | -51
O=C(COC(=O)c1ccccc1Br)Nc1ccccc1F | -21
CCOC(=O)C1(CCCc2ccccc2)CCN(C(=O)c2cnc(C)cn2)CC1 | -39.8
CC1CC(C)CN(C(=O)c2cc(-c3ccccn3)nc3ccccc23)C1 (centres unmarked) | -6.19
Cc1ccc(-c2nnc(Nc3ccc4c(c3)nc(C)n4C)c3ccccc23)cc1 | 5.03
COc1ccc2sc(N(CCCN(C)C)C(=O)c3nc4ccccc4s3)nc2c1.Cl | -5.36
Cc1cc(-n2nc(C)cc2C)n2ncc(-c3ccccc3)c2n1 | 16.2
Cc1ccc(NC(=O)c2cccc(S(=O)(=O)N3CCN(c4ccccc4)CC3)c2)nc1 | -1.19
CCN(CC)Cc1c(C(=O)N/N=C/c2cccnc2)nnn1-c1nonc1N | -10.9
CCCc1cc(=O)[nH]c(SCC(=O)Nc2nc3ccc(OCC)cc3s2)n1 | 22.8
CCN1CCN(c2ccc(S(=O)(=O)N3CCCCC3)cc2NC(=O)C(C)Oc2ccc(F)cc2)CC1 (centres unmarked) | -72.7
CCOC(=O)C1CCN(C(=O)c2sc3nc(C)nc(N4CCC(C)CC4)c3c2C)CC1 | -52.7
Cc1cc(C(=O)OCC(=O)NC2CCCCC2)c(C)o1 | 9.12
O=S(=O)(Cc1ccccc1)N1CCC(N2CCN(c3ccccc3)CC2)CC1 | -22.7

SMILES | hERG current change (%, negative = inhibition) at 10uM [%]
Cl.OCCNc1nc(Nc2ccc(O)cc2)nc2ccccc12 | -28.6
CN1CCCN(C(c2ccccc2)c2ccc(Cl)cc2)CC1.Cl (centres unmarked) | -73.8
O=C(Nc1ccncc1)c1cccc(S(=O)(=O)N2CCN(c3ccc(F)cc3)CC2)c1 | -82.9
O=C(c1cccs1)N1CCn2c1nc1ccccc12 | -25.5
CN(CCc1ccccn1)C(=O)Nc1ccc(C(C)(C)C)cc1 | -19.3
NS(=O)(=O)c1cccnc1Nc1cccc(Cl)c1Cl | -3.35
CN1CCN(c2nc(-c3ccccc3)cc(C(F)(F)F)n2)CC1 | -19.1
COc1ccc(S(=O)(=O)N2CCCC2C(=O)Nc2nc3c(s2)CCCC3)cc1 (centres unmarked) | -14
CCN1CCN(C(=O)c2cc(-c3cccnc3)nc3ccc(Br)cc23)CC1 | -28.5
O=C(CCN1CCN(c2ccccc2)CC1)Nc1ccccc1 | -22.9
CC(NC(=O)N(Cc1ccccc1)Cc1ccc2c(c1)OCO2)(C(F)(F)F)C(F)(F)F | 7.8
NC(=O)N/N=C/c1cn(-c2ccccc2)nc1-c1cccs1 | -38.8
CC(=O)N1CCN(Cc2nc3cc(NC(=O)COc4ccccc4)ccc3n2C)CC1.Cl | 0.239
CCc1ccc(S(=O)(=O)N/N=C\c2ccc3c(c2)OCO3)cc1 | 9.85
COc1ccc(-n2nc(C(=O)NCC(=O)NCc3ccc(F)cc3)c3ccccc3c2=O)cc1 | -12.1
CC(=O)N1N=C(c2ccccc2)CC1c1cccc([N+](=O)[O-])c1 (centres unmarked) | -27.3
OCC1CCCN1C(=S)Nc1ccccc1 (centres unmarked) | 3.84
COc1ccc(C2C(C(=O)OCC(=O)N3CCCCC3)CCC(=O)N2c2ccc(OC)cc2)cc1 (centres unmarked) | -13.3
CC(CCc1ccccc1)NC(=O)CN1CCN(Cc2ccccc2)C1=O (centres unmarked) | -18.2
S=c1[nH]nc(-c2ccc(Cl)cc2)n1-c1cccnc1 | 23.5
CCN1C(=O)CC(C(=O)Nc2ccc(F)cc2)SC1=Nc1ccc2c(c1)OCO2 (centres unmarked) | -13.5
O=C(NC1CCCC1)c1cc(S(=O)(=O)N2CCOCC2)c(Cl)cc1Cl | -8.15

SMILES | hERG current change (%, negative = inhibition) at 10uM [%]
Cl.O=C(c1ccc(Cl)c(S(=O)(=O)N2CCCCCC2)c1)N1CCN(CCO)CC1 | -34.4
O=c1[nH]c(N/N=C/c2cc3c(cc2[N+](=O)[O-])OCO3)nc2ccccc12 | -0.00362
Cl.Oc1ccccc1Nc1nc(NCc2ccccc2)c2ccccc2n1 | -1.42
CC1CCC(C(C)C)C(OC(=O)C[n+]2cc(-c3ccc(Cl)cc3)n3c2CCCCC3)C1.[Cl-] (centres unmarked) | -79.4
O=[N+]([O-])c1ccc2c(c1N1CCCCC1)=NC1(CCCCC1)[N+]=2[O-] | -8.78
Cc1cccc(Nc2nc(N)nc(CCl)n2)c1 | -0.698
CCOC(=O)N1CCN(c2ccc(F)cc2[N+](=O)[O-])CC1 | -10.5
C=C1c2cc(C)ccc2NC(=O)N1c1ccccc1 | 2.71
Cc1cc(N/N=C2\CC(C)CC(C)(C)C2)nc2ccccc12 (centres unmarked) | -7.04
CC(=O)/C(C(=N)N1CCN(C(c2ccccc2)c2ccccc2)CC1)=C(\C)O | 8.3
C=CCn1c(=O)c2c(nc3n2CCCN3CCc2ccccc2)n(C)c1=O | -19.8
O=C(C(NS(=O)(=O)c1cccc2nsnc12)c1ccccc1)N1CCN(c2ccccc2)CC1 (centres unmarked) | -71.4
C/C(=C\C(=O)c1ccccc1)NCc1ccc(F)cc1 | -22.7
Cc1cc(N2CC34C=CC(O3)C(C(=O)O)C4C2=O)no1 (centres unmarked) | 2.22
CC(C)CNC(=S)N1CCC(NC(=O)C23CC4CC(CC(C4)C2)C3)CC1 | -7.73
O=P(O)(c1ccccc1)c1ccccc1O | -7.16
O=[N+]([O-])c1ccc(Cc2ccncc2)cc1 | -26.9
CCN(Cc1ccccc1)S(=O)(=O)c1ccc(C(=O)N(CCCN(C)C)c2nc3c(C)c(C)ccc3s2)cc1.Cl | -3.58
Cc1nc2ccc(NC(=O)c3cccs3)cc2c(=O)n1Cc1ccc(Cl)cc1 | 9.84
NC(=O)c1ccc(NC(=O)CSc2nnc(-c3ccccn3)n2N)cc1 | 17.1
